Results filed as inconclusive are left out. Active and inactive are the calls of the source. Calls follow the shape of the dose curve; as a rule, active = well fitted curve in the direction sought with a large enough effect; inconclusive = small, poorly fitted or top-dose-only effect, or another doubt; inactive = no such curve, though single readings can be large or run the other way.
Potency is read from the fitted curve at half-maximal effect.

The nature of this assay: qHTS for Inhibitors of the vitamin D receptor (VDR): Hit Validation using a Texas Red Assay (AID 602201). Conditions: VDR coregulator binding, Texas Red fluorescence polarization, agonist-bound VDR ligand-binding domain; series mostly up to 57.1 µM. The essentials:
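Fluorescence polarization (Ex 595/Em 615 nm) of Texas Red (7 nM) with 1.5 uM VDR-LBD and LG19078 (final concentrations). Compounds were incubated for 2 hours at room temperature.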
On to `O=C(/C=C/c1cccc([N+](=O)[O-])c1)c1cccs1`, for which the Potency is 14.1 µM (active).
For the compound `O=C(O)c1cccc(CN2C(=O)S/C(=C/c3cccc([N+](=O)[O-])c3)C2=O)c1`, the Potency was 20 µM (active).
Then `COc1ccc(Cl)cc1NC(=O)CCS(=O)(=O)c1nc(-c2cccs2)cc(C(F)(F)F)n1`, with 11.2 µM (active); and `COc1cc(/C=C2\C(=O)ON=C2c2ccccc2)cc(Br)c1O`, with “inactive”; and `Cc1c(C(=O)Nc2nc(-c3ccccn3)cs2)oc2ccccc12`, with “inactive”.
Then `COc1cccc(/C=C/c2[nH]c(=O)[nH]c(=O)c2[N+](=O)[O-])c1O`, with “inactive”; and `O=C(/C(=C/c1ccncc1)n1ccnc1)c1ccc(Cl)cc1Cl`, with 14.1 µM (active).
Under `O=C(/C=C/c1ccc([N+](=O)[O-])cc1)c1cccs1` stands 25.1 µM (active); under `CCOC(=O)c1c(-c2ccccc2)csc1NC(=O)c1nc(S(=O)(=O)CC)ncc1Cl`, 3.55 µM (active).
With `CCN(CC)c1ccc(C=Nc2ccc(N(C)C)cc2)c(O)c1`, the Potency entry is “inactive”.
Then `CC(C)c1nnc(NC(=O)CCS(=O)(=O)c2nc(-c3cccs3)cc(C(F)(F)F)n2)s1`, with “inactive”; and `CC(=O)NC1=CC(=O)c2nonc2C1=O`, with 3.16 µM (active); and `CC(C)(C)c1cc(=O)n(-c2ccccc2)[nH]1`, with 12.6 µM (active).
In the case of `NC(=O)COc1ccc(/C=C2\C(=O)ON=C2c2ccccc2)cc1`, the Potency was 25.1 µM (active).
Under `CCS(=O)(=O)c1ncc(Cl)c(C(=O)N2CCN(c3cccc(Cl)c3)CC2)n1` stands 2.82 µM (active); under `CS(=O)(=O)c1ccc(C(=O)OCc2nnc(-c3ccc(Cl)cc3)o2)cc1[N+](=O)[O-]`, 8.91 µM (active).
Under `O=C1Nc2ccc(Br)cc2C1=Nc1cccnc1` stands “inactive”; under `C#CCOc1ccc(/C=C2/C(=O)ON=C2C)cc1Br`, “inactive”; under `CCOC(=O)c1ccc(S(=O)(=O)Nc2cc(S(=O)(=O)N3CCOCC3)ccc2O)cc1`, “inactive”.
Consider `Cc1nnc(NC(=O)c2nc(S(=O)(=O)Cc3ccccc3)ncc2Cl)s1`, for which the Potency was 22.4 µM (active).
Then `O=[N+]([O-])c1c(Nc2ccc(O)cc2)cc(Cl)c2nonc12`, with 3.16 µM (active); and `O=C(O)CN1C(=O)/C(=C\c2cc(Br)ccc2OCc2ccc(F)cc2)SC1=S`, with “inactive”.
Then `CC1=NNC(=O)/C1=C\c1cn(-c2ccccc2)nc1-c1ccccc1`, with 3.16 µM (active); and `Cc1ccc(NC(=O)C2=C(c3ccccc3)S(=O)(=O)CCS2(=O)=O)cc1`, with 10 µM (active).
With `Cc1ccc(NC(=O)c2nc(S(=O)(=O)Cc3ccccc3F)ncc2Cl)cc1`, the Potency was 2.82 µM (active).
Consider `O=C(Nc1ccc(F)cc1)c1nc(S(=O)(=O)Cc2ccccc2)ncc1Cl`, for which the Potency was 5.62 µM (active).
In the case of `Nc1c(N2CCCC2)cc(Cl)c2nonc12`, the Potency is 3.98 µM (active).
For `O=C(Nc1nc(-c2ccccn2)cs1)c1cc(Cl)ccc1[N+](=O)[O-]`, the Potency entry is “inactive”.
Then `CC(=O)N(C(C)=O)N1C(=O)C2C3c4ccccc4C(c4ccccc43)C2C1=O` (centres undefined), with “inactive”.
Then `Cc1c(Cc2ccc3c(c2)OCO3)sc(NC(=O)c2cccc3ccccc23)c1C(N)=O`, with 28.2 µM (active); and `CC(=O)Nc1cccc(C(=O)/C=C/c2ccc(Br)cc2)c1`, with 5.62 µM (active); and `Cc1ccc(C(=O)NC2(O)C(=O)c3ccccc3C2=O)cc1C`, with “inactive”.
With `CS(=O)(=O)c1ccc(S(=O)CC(=O)Oc2ccc(Cl)cc2)c([N+](=O)[O-])c1` (centres undefined), the Potency was 2.51 µM (active).
Under `Cc1nc2c3cc(F)ccc3n(Cc3ccccc3)c2s1` stands “inactive”.
As for `NS(=O)(=O)c1ccc(NC(=O)c2nc(S(=O)(=O)Cc3ccccc3F)ncc2Cl)cc1`, the Potency was 3.16 µM (active).
Then `O=C1Nc2ccccc2/C1=C/C(=O)c1cccs1`, with 28.2 µM (active); and `CN1CCN(C(=S)C(=O)Nc2ccc(Br)cc2)CC1`, with 17.8 µM (active).
Under `c1ccc(-c2ccc(C3=Nn4c(Cn5nnc6ccccc65)nnc4SC3)cc2)cc1` stands 22.4 µM (active); under `Cc1ccc(C=Nc2ccc(N(C)C)cc2)o1`, 20 µM (active).

(Values after PubChem BioAssay (NCATS).)
